This is a sample that favours compounds with a hit; in the whole collection about 18% have one here.
TGFb SMAD3 inh = qHTS for Inhibitors of TGF-b; hit rate 1.2% among 410,000; HepG2 CAGA-GFP TGF-b/SMAD3 reporter, GFP fluorescence, 18 h; TGF-beta stimulated, 500 pg/mL final; AID 588855, 2011; Potency, µM (doses to about 46.1 µM), inactives show top-dose activity, negative = inhibition, actives largely listed as inhibitors; further: potency means the concentration at half of the fitted maximal effect; on the % scale 0 is the no-effect control and ±100 the full control effect; nearly all actives have a fitted effect of over 65% in size
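Using HEPG2 CAGA-GFP reporter cells at 1000 cells/well, we pinned test compounds, stimulated with recombinant TGF-beta (500 pg/mL final) and measured total well GFP after 18 h.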
IL-1B inflam inh = qHTS for Inhibitors of Inflammasome Signaling: IL-1-beta AlphaLISA Primary Screen; THP-1 LPS/ATP IL-1B secretion, AlphaLISA, 16 h; active compounds read low; activity change, % at 57.5 µM; hit rate 4.7% among 360,000; AID 743279, 2014; in the data active means activity change below about -50%; inconclusive means mostly about -30% to -49%; further: on the % scale 0 is the no-effect control and ±100 the full control effect
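Secreted IL-1B measured by AlphaLISA bead assay after 16 h compound exposure of THP-1 cells; compounds (final up to 57.5 uM) added 1 h before LPS (250 ng/mL) and ATP (1.25 mM) stimulation; lower signal means less secretion.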
HepG2 tox = qHTS for Inhibitors of TGF-b: Cytotox Counterscreen. HepG2 CAGA-GFP viability, ATP luminescence, 18 h. hit rate 0.76% among 410,000. AID 588856, 2011. Potency, µM (top dose mostly 46.1 µM), for the others: at the highest dose activity change, negative = cytotoxicity, most hits filed as cytotoxic; further: potency means the concentration at half of the fitted maximal effect
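HepG2 CAGA-GFP cells (1000/well, DMEM with 1% FBS) received compound, then TGF-beta at 500 pg/mL final, and were incubated 18 hours at 37 degrees C. Viability was read by CellTiter-Glo luminescence. Media-only wells were set as complete cell-killing and DMSO as no toxicity.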
DT40 TDP1 no CPT = qHTS for Inhibitors of human tyrosyl-DNA phosphodiesterase 1 (TDP1): qHTS in cells in absence of CPT; DT40 Tdp1-/- hTDP1 cells, no CPT, ATP luminescence, 48 h; Potency, µM (titrated, usually from 46.2 µM), for inactives: at the top dose activity change, negative = growth inhibition, actives largely listed as inhibitors; hit rate 15% among 420,000; AID 686978, 2013; further: potency means the concentration at half of the fitted maximal effect; on the % scale 0 is the no-effect control and ±100 the full control effect; nearly all actives have a fitted effect of over 55% in size
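Compound effects on proliferation are scored in DT40 Tdp1-/-;hTDP1 cells in the absence of CPT. ATP levels (CellTiter-Glo luminescence) are recorded after a ≥48 hr, 37 °C incubation.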
DT40 TDP1 CPT = qHTS for Inhibitors of human tyrosyl-DNA phosphodiesterase 1 (TDP1): qHTS in cells in presence of CPT. chicken DT40 Tdp1-/-;hTDP1 cells + 20 nM CPT, ATP luminescence, 48 h. Potency, µM (doses to about 46.2 µM), for inactives: at the top dose activity change, negative = growth inhibition, actives largely listed as inhibitors. hit rate 12% among 420,000; further: potency means the concentration at half of the fitted maximal effect; on the % scale 0 is the no-effect control and ±100 the full control effect; nearly all actives have a fitted effect of over 55% in size
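Chicken DT40 Tdp1-/- cells stably complemented with human TDP1 were seeded at 400 cells/well in medium containing 20 nM camptothecin, exposed to pin-transferred compounds, and grown at 37 °C for at least 48 hr. Viability was read as ATP luminescence.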
TDP1 inh = qHTS Assay for Inhibitors of Tyrosyl-DNA Phosphodiesterase (TDP1). Tyrosyl-DNA phosphodiesterase 1 (Homo sapiens), Q9NUW8. recombinant TDP1, AlphaScreen DNA substrate cleavage. Potency, µM (top dose mostly 130 µM), for the others: at the highest dose activity change, negative = inhibition, actives largely listed as inhibitors. hit rate 0.28% among 350,000. AID 485290, 2010; further: potency means the concentration at half of the fitted maximal effect; on the % scale 0 is the no-effect control and ±100 the full control effect; nearly all actives have a fitted effect of over 40% in size
Target sequence (Q9NUW8 whole entry, looked up): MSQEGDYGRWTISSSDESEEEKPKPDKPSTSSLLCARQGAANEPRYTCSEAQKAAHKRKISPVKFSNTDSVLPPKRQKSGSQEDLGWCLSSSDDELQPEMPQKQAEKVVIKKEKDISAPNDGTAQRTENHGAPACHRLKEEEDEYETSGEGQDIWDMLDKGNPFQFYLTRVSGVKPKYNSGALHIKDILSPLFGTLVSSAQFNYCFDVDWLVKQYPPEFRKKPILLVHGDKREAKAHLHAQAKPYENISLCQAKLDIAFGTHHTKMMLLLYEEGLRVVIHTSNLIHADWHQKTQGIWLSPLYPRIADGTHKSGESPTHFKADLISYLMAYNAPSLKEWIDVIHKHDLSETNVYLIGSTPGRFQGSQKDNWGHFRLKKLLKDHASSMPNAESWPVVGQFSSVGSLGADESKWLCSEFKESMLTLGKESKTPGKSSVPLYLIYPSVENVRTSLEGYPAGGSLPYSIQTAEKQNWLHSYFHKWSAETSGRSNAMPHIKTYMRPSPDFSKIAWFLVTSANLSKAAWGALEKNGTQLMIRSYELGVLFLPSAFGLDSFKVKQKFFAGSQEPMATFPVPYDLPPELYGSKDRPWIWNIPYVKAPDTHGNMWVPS
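Signal: AlphaScreen proximity between streptavidin donor and anti-FITC acceptor beads on intact substrate. Reaction: Tdp1 1 nM, substrate 15 nM final, 5 min RT after 15 min compound preincubation.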
Numbers without * were called inactive; u = inconclusive; x = no result shown; [ ] = another dose, or the depositor's remark. Unless noted, the call rests on the fitted dose curve; in most records, active means well fitted curve in the direction sought with a large enough effect; inconclusive means small, poorly fitted or top-dose-only effect, or another doubt; inactive means no such curve, though single readings can be large; an effect the other way counts as inactive or inconclusive.

SMILES | TGFb SMAD3 inh | IL-1B inflam inh | HepG2 tox | DT40 TDP1 no CPT | DT40 TDP1 CPT | TDP1 inh
O=C(/C=C/c1ccccc1)NNC(=O)c1cccnc1 | 3.8% | 15.7 | 5.3% | 0.1% | 1.2% | 2.0%
Cc1onc(-c2ccccc2)c1C(=O)NC(=S)NNC(=O)c1ccc(O)cc1O | -5.0% | 30.9 | 5.6% | 4.61µM* | 4.11µM* | 8.0%
Cc1ccc(S(=O)(=O)Nc2cccc(-c3cn4ccsc4n3)c2)cc1 | u | 8.6 | -5.5% | 20.6µM* | u | 6.5%
O=C(Nc1ccccc1N1CCOCC1)c1ccc2ccccc2c1 | 13.8% | 22.6 | -8.0% | u | -18.3% | -4.0%
COc1cc(-c2cnc3c(NC=O)cc(-c4ccccc4Cl)cn23)cc(OC)c1OC | u | 126.0 | -25.5% | 1.03µM* | 0.82µM* | x
CCOc1ccc(C(=O)Nc2ccc(C(=O)OCc3cc(=O)n4ccsc4n3)cc2)cc1 | 0.7% | x | 6.7% | -12.9% | 0.4% | 1.2%
O=C(COc1ccc(Br)cc1)NNC(=S)NC(=O)c1ccccc1[N+](=O)[O-] | -16.6% | 30.4 | -16.0% | 20.6µM* | u | -5.5%
C=CCOC(/C=C/c1ccccc1)CC (stereo unspecified) | u | x | -10.8% | x | x | 4.4%
CCOc1ncnc2c1[nH]c1ccccc12 | -10.1% | u | -1.9% | u | u | -1.9%
CCNC(=O)c1ccccc1-c1nc(-c2ccccc2OC)no1 | 19.7% | 0.0 | -1.3% | u | -22.8% | 2.8%
COc1ccc(C(CNC(=O)CCNC(=O)c2ccccc2Cl)N2CCCC2)cc1 (stereo unspecified) | 3.7% | -4.3 | 6.6% | 19.1% | 4.9% | -0.3%
CCN(CC(=O)Nc1ccc2c(c1)OCCO2)C(=O)c1cc(Cl)nc2ccccc12 | 6.6% | 13.9 | 0.7% | -34.1% | -4.6% | 2.0%
COc1ccc(NC(=O)/C(Cl)=C(/Cl)S(=O)Cc2ccc(Cl)cc2)cn1 (stereo unspecified) | 2.24µM* | -102.3* | 2.51µM* | 0.259µM* | 0.13µM* | 4.9%
Cc1cc(N(C)C)c(C)cc1/C=C/c1ccnc2ccccc12 | -24.6% | x | -42.2% | 0.562µM* | 0.794µM* | x
CCCCCC(=O)N1C[C@@H](n2cc(-c3ccc(F)cc3)nn2)[C@H](O)C[C@@H]1c1ccc(Cl)cc1 | u | -55.9* | -140.9% | 11.6µM* | 14.6µM* | x
Clc1ccccc1CN(Cc1ccccc1)c1ncnc2nc[nH]c12 | u | -84.3* | -110.8% | 0.0% | -9.1% | 6.9%
Cc1ccc(S(=O)(=O)NC(=O)C2(C)CCN2C(=O)CC2CCCC2)nc1 (stereo unspecified) | 25.3% | 31.2 | 10.6% | -7.4% | -23.3% | x
COc1ccc(C2=CC(c3cccc(C)c3)n3nnnc3N2)cc1 (stereo unspecified) | -15.4% | x | 0.4% | 16.4µM* | u | 3.8%
Cc1ccc(S(=O)(=O)N2CCC(=O)N(CCOC(=O)Nc3cc(C)cc(C)c3)CC2)cc1 | u | -12.5 | -20.9% | u | 16.4µM* | -5.1%
Cc1ccc(S(=O)(=O)CCC(=O)Nc2ccc(Br)cc2)cc1 | 0.0% | -13.2 | -9.4% | -12.5% | u | x
O=C(Nc1ccccc1OC(F)F)c1ccc(S(=O)(=O)N2CCCC2)cc1 | 4.2% | -12.6 | -6.6% | -27.0% | -18.8% | 3.0%
Cc1noc(C)c1COc1ccccc1C(=O)NC1CCC(C)CC1 (stereo unspecified) | -0.1% | 34.5 | -12.8% | -3.0% | -29.7% | 5.9%
COc1ccc(OC)c(CN2CCOc3ccc(CN4CCC(O)(c5cccnc5)CC4)cc3C2)c1 | x | x | x | u | 5.2%[9.04 µM] | x
CCCNC(=O)c1ccc(N2CCC3(CC2)CC(c2ccccc2)=NO3)c(N)c1 | -12.6% | 0.2 | -18.4% | u | u | x
Cc1ccc(N2C(=O)c3cccc4c(N)ccc(c34)C2=O)c2cccnc12 | 379.2% | 150.5 | -0.4% | 0.0206µM* | 0.0082µM* | x
SMILES | TGFb SMAD3 inh | IL-1B inflam inh | HepG2 tox | DT40 TDP1 no CPT | DT40 TDP1 CPT | TDP1 inh
CC1(C)O[C@@H]2C[C@H]3[C@H]4C[C@H](F)C5=CC(=O)C=C[C@@]5(C)[C@@H]4[C@H](O)C[C@]3(C)[C@]2(C(=O)CO)O1 | x | x | x | x | x | 8.7%[21 µM]
O=C(N/N=C/c1ccc(Cl)c([N+](=O)[O-])c1)c1ccc2nc[nH]c2c1 | 0.6% | -95.7* | -6.5% | -8.0% | 0.1% | 4.9%
O=C(NNC(=S)Nc1ccccc1)c1ccccc1[N+](=O)[O-] | -2.8% | -73.1* | 1.6% | -26.8% | 8.4% | 5.6%
O=C(Nc1ncc([N+](=O)[O-])s1)c1cccc([N+](=O)[O-])c1 | u | 0.0 | -44.9% | 20.6µM* | 9.2µM* | 5.0%
O=c1[nH]c2ccc(S(=O)(=O)N3CCN(S(=O)(=O)c4ccc5c(c4)OCCO5)CC3)cc2[nH]c1=O | x | x | x | x | x | 50.1µM*
Cc1oc(-c2cccc(Cl)c2)nc1CS(=O)(=O)CC(=O)NC(C)CCc1ccccc1 (stereo unspecified) | 10µM* | x | -34.4% | u | -29.8% | 6.4%
CCOC(=O)CSc1c(-c2ccc(Cl)cc2)[nH]c2ccccc12 | u | 26.3 | -28.6% | u | u | -5.5%
CCN(CC)C(=O)CNC(=O)Cc1ccc(Cl)cc1 | -6.5% | -14.3 | -15.7% | 4.9% | 3.2% | 0.5%
CC1(C(=O)NCc2ccccc2)CSCC(=O)N1CCc1c[nH]c2ccccc12 (stereo unspecified) | x | -27.9 | x | -20.9% | -13.8% | x
O=C(COc1ccc(Br)cc1)N1CCN(c2ccc([N+](=O)[O-])c(N3CCCCC3)c2)CC1 | -16.4% | -20.4 | -6.4% | 20.6µM* | u | 8.2%
CCOc1ccc(N=Nc2ccc(N)cc2N)cc1 | x | x | x | u | u | 19.9%
CCOc1ccc(C(=O)NCC(=O)NCC2CCCCC2)cc1OCC | -16.0% | 1.6 | -25.8% | -16.5% | -1.4% | x
CN(C)S(=O)(=O)c1ccc(C(=O)NCCSc2ccccc2)cc1 | 3.4% | -6.5 | -11.7% | u | -20.2% | 4.7%
O=C(NC(=S)N1CCN(C/C=C/c2ccccc2)CC1)c1ccco1 | -13.7% | 1.5 | 21.3% | 20.6µM* | u | 6.0%
